The supplement of paper PMC4466140

Key:
Assay in all cases: SPOT peptide array binding signal intensity (averaged, normalized) (arbitrary units (background-subtracted, floor 0; scale differs between SH3 domains)); higher = stronger binding of the SH3 domain to the peptide
[1] = molecular target: CaNbp2
Method in brief: (§1)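 Binding signal is given in arbitrary units that differ between domains and is the normalized, background-subtracted spot intensity averaged across replicates. Each GST-SH3 fusion from one of four yeast species was made in E. coli BL21(DE3), purified on glutathione Sepharose and incubated at 10 μg/ml overnight at 4°C on cellulose-bound synthetic 15-mer peptides in which cysteines were replaced by serines. Detection used anti-GST antibody, an HRP anti-mouse secondary and luminol, followed by imaging and Genespotter quantification.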

[2] = molecular target: CaRvs167
Method in brief: as §1

[3] = molecular target: CaRvs167-3
Method in brief: as §1

[4] = molecular target: CaSho1
Method in brief: as §1

[5] = molecular target: CaSla1-D1-D2
Method in brief: as §1

[6] = molecular target: CaSla1-D3
Method in brief: as §1

[7] = molecular target: ScAbp1
Method in brief: as §1

[8] = molecular target: ScBbc1
Method in brief: as §1

[9] = molecular target: ScBem1-D1
Method in brief: as §1

[10] = molecular target: ScBzz1-D1
Method in brief: as §1

[11] = molecular target: ScBzz1-D2
Method in brief: as §1

[12] = molecular target: ScCyk3
Method in brief: as §1

[13] = molecular target: ScFus1
Method in brief: as §1

[14] = molecular target: ScHof1
Method in brief: as §1

[15] = molecular target: ScHse1
Method in brief: as §1

[16] = molecular target: ScLsb1
Method in brief: as §1

[17] = molecular target: ScLsb2
Method in brief: as §1

[18] = molecular target: ScLsb3
Method in brief: as §1

[19] = molecular target: ScLsb4
Method in brief: as §1

[20] = molecular target: ScMyo3
Method in brief: as §1

[21] = molecular target: ScMyo5
Method in brief: as §1

[22] = molecular target: ScNbp2
Method in brief: as §1

[23] = molecular target: ScPex13
Method in brief: as §1

[24] = molecular target: ScRvs167
Method in brief: as §1

[25] = molecular target: ScSho1
Method in brief: as §1

[26] = molecular target: ScSla1-D1-D2
Method in brief: as §1

[27] = molecular target: ScSla1-D3
Method in brief: as §1

[28] = molecular target: SpAbp1-D1
Method in brief: as §1

[29] = molecular target: SpBbc1
Method in brief: as §1

[30] = molecular target: SpBzz1-D1
Method in brief: as §1

[31] = molecular target: SpBzz1-D2
Method in brief: as §1

[32] = molecular target: SpCyk3
Method in brief: as §1

[33] = molecular target: SpHof1
Method in brief: as §1

[34] = molecular target: SpHof1-2
Method in brief: as §1

[35] = molecular target: SpHof1-3
Method in brief: as §1

[36] = molecular target: SpHse1
Method in brief: as §1

[37] = molecular target: SpLsb1
Method in brief: as §1

[38] = molecular target: SpLsb4
Method in brief: as §1

[39] = molecular target: SpMyo1
Method in brief: as §1

[40] = molecular target: SpNbp2
Method in brief: as §1

[41] = molecular target: SpPex13
Method in brief: as §1

[42] = molecular target: SpRvs167
Method in brief: as §1

[43] = molecular target: SpSla1-D1-D2
Method in brief: as §1

[44] = molecular target: SpSla1-D3
Method in brief: as §1

[45] = molecular target: AgAbp1
Method in brief: as §1

[46] = molecular target: AgBbc1
Method in brief: as §1

[47] = molecular target: AgBem1-D1
Method in brief: as §1

[48] = molecular target: AgBzz1-D1
Method in brief: as §1

[49] = molecular target: AgBzz1-D2
Method in brief: as §1

[50] = molecular target: AgCyk3
Method in brief: as §1

[51] = molecular target: AgFus1
Method in brief: as §1

[52] = molecular target: AgHof1
Method in brief: as §1

[53] = molecular target: AgHse1
Method in brief: as §1

[54] = molecular target: AgLsb1
Method in brief: as §1

[55] = molecular target: AgLsb4
Method in brief: as §1

[56] = molecular target: AgMyo5
Method in brief: as §1

[57] = molecular target: AgNbp2
Method in brief: as §1

[58] = molecular target: AgRvs167
Method in brief: as §1

[59] = molecular target: AgSho1
Method in brief: as §1

[60] = molecular target: AgSla1-D1-D2
Method in brief: as §1

[61] = molecular target: AgSla1-D3
Method in brief: as §1

[62] = molecular target: CaAbp1-D1
Method in brief: as §1

[63] = molecular target: CaAbp1-D2
Method in brief: as §1

[64] = molecular target: CaBbc1
Method in brief: as §1

[65] = molecular target: CaBem1-D1
Method in brief: as §1

[66] = molecular target: CaBzz1-D1
Method in brief: as §1

[67] = molecular target: CaBzz1-D2
Method in brief: as §1

[68] = molecular target: CaCyk3
Method in brief: as §1

[69] = molecular target: CaFus1
Method in brief: as §1

[70] = molecular target: CaHof1
Method in brief: as §1

[71] = molecular target: CaHse1
Method in brief: as §1

[72] = molecular target: CaLsb1
Method in brief: as §1

[73] = molecular target: CaLsb4
Method in brief: as §1

[74] = molecular target: CaMyo5
Method in brief: as §1

DLFKPLPEPPTELGR
SPOT peptide array binding signal intensity [1]: ≤ 0 | SPOT peptide array binding signal intensity [2]: 6.67 | SPOT peptide array binding signal intensity [3]: ≤ 0 | SPOT peptide array binding signal intensity [4]: 2540 | SPOT peptide array binding signal intensity [5]: ≤ 0 | SPOT peptide array binding signal intensity [6]: ≤ 0 | SPOT peptide array binding signal intensity [7]: ≤ 0 | SPOT peptide array binding signal intensity [8]: ≤ 0 | SPOT peptide array binding signal intensity [9]: ≤ 0 | SPOT peptide array binding signal intensity [10]: 1 | SPOT peptide array binding signal intensity [11]: ≤ 0 | SPOT peptide array binding signal intensity [12]: ≤ 0 | SPOT peptide array binding signal intensity [13]: ≤ 0 | SPOT peptide array binding signal intensity [14]: 1 | SPOT peptide array binding signal intensity [15]: ≤ 0 | SPOT peptide array binding signal intensity [16]: ≤ 0 | SPOT peptide array binding signal intensity [17]: ≤ 0 | SPOT peptide array binding signal intensity [18]: ≤ 0 | SPOT peptide array binding signal intensity [19]: 10 | SPOT peptide array binding signal intensity [20]: ≤ 0 | SPOT peptide array binding signal intensity [21]: ≤ 0 | SPOT peptide array binding signal intensity [22]: ≤ 0 | SPOT peptide array binding signal intensity [23]: 1030 | SPOT peptide array binding signal intensity [24]: ≤ 0 | SPOT peptide array binding signal intensity [25]: 5560 | SPOT peptide array binding signal intensity [26]: ≤ 0 | SPOT peptide array binding signal intensity [27]: 3 | SPOT peptide array binding signal intensity [28]: ≤ 0 | SPOT peptide array binding signal intensity [29]: ≤ 0 | SPOT peptide array binding signal intensity [30]: ≤ 0 | SPOT peptide array binding signal intensity [31]: ≤ 0 | SPOT peptide array binding signal intensity [32]: 1.5 | SPOT peptide array binding signal intensity [33]: 1460 | SPOT peptide array binding signal intensity [34]: 1970 | SPOT peptide array binding signal intensity [35]: 734 | SPOT peptide array binding signal intensity [36]: 0.75 | SPOT peptide array binding signal intensity [37]: ≤ 0 | SPOT peptide array binding signal intensity [38]: ≤ 0 | SPOT peptide array binding signal intensity [39]: ≤ 0 | SPOT peptide array binding signal intensity [40]: ≤ 0 | SPOT peptide array binding signal intensity [41]: 3 | SPOT peptide array binding signal intensity [42]: 5.67 | SPOT peptide array binding signal intensity [43]: ≤ 0 | SPOT peptide array binding signal intensity [44]: ≤ 0

AHFQPQRTAPKPPIS
SPOT peptide array binding signal intensity [45]: 2.5 | SPOT peptide array binding signal intensity [46]: 89.8 | SPOT peptide array binding signal intensity [47]: 58.8 | SPOT peptide array binding signal intensity [48]: 16 | SPOT peptide array binding signal intensity [49]: 54.5 | SPOT peptide array binding signal intensity [50]: ≤ 0 | SPOT peptide array binding signal intensity [51]: ≤ 0 | SPOT peptide array binding signal intensity [52]: 3 | SPOT peptide array binding signal intensity [53]: 18 | SPOT peptide array binding signal intensity [54]: 16.8 | SPOT peptide array binding signal intensity [55]: 0.5 | SPOT peptide array binding signal intensity [56]: 954 | SPOT peptide array binding signal intensity [57]: 3970 | SPOT peptide array binding signal intensity [58]: 0.583 | SPOT peptide array binding signal intensity [59]: ≤ 0 | SPOT peptide array binding signal intensity [60]: ≤ 0 | SPOT peptide array binding signal intensity [61]: 1 | SPOT peptide array binding signal intensity [62]: 65.5 | SPOT peptide array binding signal intensity [63]: 33.8 | SPOT peptide array binding signal intensity [64]: 743 | SPOT peptide array binding signal intensity [65]: 958 | SPOT peptide array binding signal intensity [66]: 779 | SPOT peptide array binding signal intensity [67]: 136 | SPOT peptide array binding signal intensity [68]: ≤ 0 | SPOT peptide array binding signal intensity [69]: ≤ 0 | SPOT peptide array binding signal intensity [70]: ≤ 0 | SPOT peptide array binding signal intensity [71]: 2.5 | SPOT peptide array binding signal intensity [72]: ≤ 0 | SPOT peptide array binding signal intensity [73]: 23 | SPOT peptide array binding signal intensity [74]: 33.6 | SPOT peptide array binding signal intensity [1]: 3970 | SPOT peptide array binding signal intensity [2]: 12.8 | SPOT peptide array binding signal intensity [3]: ≤ 0 | SPOT peptide array binding signal intensity [4]: 11.8 | SPOT peptide array binding signal intensity [5]: 54.5 | SPOT peptide array binding signal intensity [6]: 0.75 | SPOT peptide array binding signal intensity [7]: 11 | SPOT peptide array binding signal intensity [8]: 165 | SPOT peptide array binding signal intensity [9]: 6 | SPOT peptide array binding signal intensity [10]: 17.5 | SPOT peptide array binding signal intensity [11]: 12.8 | SPOT peptide array binding signal intensity [12]: ≤ 0 | SPOT peptide array binding signal intensity [13]: ≤ 0 | SPOT peptide array binding signal intensity [14]: 0.5 | SPOT peptide array binding signal intensity [15]: 37 | SPOT peptide array binding signal intensity [16]: 0.25 | SPOT peptide array binding signal intensity [17]: 35 | SPOT peptide array binding signal intensity [18]: 152 | SPOT peptide array binding signal intensity [19]: 5 | SPOT peptide array binding signal intensity [20]: 1610 | SPOT peptide array binding signal intensity [21]: 1320 | SPOT peptide array binding signal intensity [22]: 6790 | SPOT peptide array binding signal intensity [23]: 212 | SPOT peptide array binding signal intensity [24]: 59.8 | SPOT peptide array binding signal intensity [25]: ≤ 0 | SPOT peptide array binding signal intensity [26]: 265 | SPOT peptide array binding signal intensity [27]: 44 | SPOT peptide array binding signal intensity [28]: ≤ 0 | SPOT peptide array binding signal intensity [29]: 22 | SPOT peptide array binding signal intensity [30]: 258
